Bioassay records (PubChem BioAssay)
FAS TE block: blocks the thioesterase domain of human fatty acid synthase; P49327; 0.67% of 360,000 active; inhibition, % at 15 µM; recombinant FAS-TE, OMFH fluorogenic substrate, fluorescence endpoint;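 active = compounds whose normalised, plate-corrected inhibition of enzyme fluorescence in the single-dose primary screen is 50% or more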;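 note: 0% = DMSO with enzyme and 100% = substrate without enzyme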
NR3A LBD binder: NR3A (human) ligand-binding domain modulation | NR3A LBD differential scanning fluorimetry, Tm shift; 0% = protein alone, 100% = glycine-bound protein | Tm shift relative to glycine control, % at 25 µM | 2.5% of 340,000 active;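 active = melting temperature shift of at least 10% of the positive control shift, at one fixed dose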
ADAM10 inh: inhibits human ADAM10; AID 720582; recombinant ADAM10, EDANS/DABCYL FRET peptide cleavage, 3 h; 0.62% of 370,000 active; O14672; inhibition, % at 7 µM;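 active = inhibition above a per-campaign cutoff equal to the mean of compounds falling between control-based bounds plus 3 SD, cut at about 20% in these data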;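 note: 0% = DMSO wells while the 100% control is not disclosed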
KLK7 zymogen act: activates the human kallikrein-7 zymogen; P49862; purified proKLK7, EDANS-DABCYL substrate fluorescence; 100% is mature enzyme control, 0% vehicle; activation, % at 7 µM; 0.9% of 370,000 active;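 active = activation above the mean of all tested compounds plus 3 SD, computed per campaign excluding outliers beyond control limits, cut at about 13% in these data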
ADAM17 inh: ADAM17 inhibition, QFRET primary screen. inhibition, % at 6.95 µM. 0.83% of 370,000 active. recombinant ADAM17, EDANS/DABCYL FRET peptide cleavage. AID 720648;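 active = inhibition above the mean of compounds lying between control limits plus 3 SD, set per campaign, cut at about 8.5% in these data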;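 note: 0% = DMSO-only wells as the low control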
ADAM10 confirm: human ADAM10 inhibition, confirmation | shares compounds with ADAM10 inh | 1% of 2,100 active | ADAM10 QFRET peptide cleavage, EDANS fluorescence | inhibition, % at 6.95 µM;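 active = inhibition above about 20% chosen separately for each screening run, limit read from the data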;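 note: 0% = DMSO wells and 100% = marimastat wells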
ADAM17 counter: counter-screen for ADAM10 exosite inhibitors: inhibitors of human ADAM17; shares compounds with ADAM10 inh; ADAM17 QFRET peptide cleavage, EDANS fluorescence; inhibition, % at 6.95 µM; 0.5% of 2,100 active;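 active = mean triplicate inhibition above the solvent-only control wells' mean plus 3 SD, cut at about 12% in these data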;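 note: 0% = DMSO wells and 100% = marimastat wells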
ADAM10 ctr: counter-screen for ADAM17 exosite inhibitors: inhibitors of human ADAM10; shares compounds with ADAM17 inh; recombinant ADAM10, EDANS/DABCYL FRET peptide cleavage, 3 h; inhibition, % at 6.95 µM; 47% of 2,900 active; AID 743256;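 active = mean inhibition over the triplicate runs exceeds the activity threshold set in the earlier primary screen, cut at about 20% in these data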;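 note: 0% = DMSO wells and 100% = marimastat wells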
ADAM17 confirm: confirmation of inhibitors of human ADAM17; shares compounds with ADAM17 inh; AID 743257; 65% of 2,900 active; inhibition, % at 6.95 µM; recombinant ADAM17, EDANS/DABCYL QFRET peptide cleavage;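 active = mean inhibition across replicates above the hit cutoff set in the primary screen, cut at about 8.5% in these data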;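 note: 0% = DMSO wells and 100% = marimastat wells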
Active calls of the source: *. Only some compounds are listed: those with a hit (about 4.6% of all), similar ones and a draw of the others.

Cc1ccc(-n2c(Cc3cccs3)nnc2SCC(=O)Nc2cccc3ccccc23)cc1 was read as ADAM10 inh 26*, KLK7 zymogen act 1, ADAM17 inh 11*, ADAM10 confirm 8, ADAM17 counter 2, ADAM10 ctr 16 and ADAM17 confirm 8.
Screening Cc1ccc2nc(-c3ccc(NC(=O)CSc4nnc(-c5cc(-c6ccc(F)cc6)n[nH]5)n4N)cc3)sc2c1 returned ADAM10 inh -150, KLK7 zymogen act 5 and ADAM17 inh -53.
CN1CCN(c2oc(COc3ccc(-c4ccccc4)cc3)nc2C#N)CC1 was read as FAS TE block 17, NR3A LBD binder -3, ADAM10 inh 27*, KLK7 zymogen act 1, ADAM17 inh 18*, ADAM10 confirm 3, ADAM17 counter 1, ADAM10 ctr 23* and ADAM17 confirm 14*.
`CC1CCN(c2ccc(C(=O)O)cc2NS(=O)(=O)c2ccccc2)CC1` gave ADAM10 inh -5, KLK7 zymogen act 0 and ADAM17 inh 0.
Screening O=c1[nH]n(-c2ccccc2Cl)c(=O)c2ccccc12 returned FAS TE block -3, NR3A LBD binder -2, ADAM10 inh -6, KLK7 zymogen act 0, ADAM17 inh 10*, ADAM10 ctr 10 and ADAM17 confirm 10*.
CC(C)C[C@H](NC(=O)c1nc[nH]c1C(=O)NCC(=O)OC(C)(C)C)C(=O)OCc1ccccc1 was read as FAS TE block 30, NR3A LBD binder -23, ADAM10 inh 30*, KLK7 zymogen act 1, ADAM17 inh 14*, ADAM10 confirm 3, ADAM17 counter 1, ADAM10 ctr 36* and ADAM17 confirm 19*.
Screening CC[C@@]12C(=O)N(c3cccc(C)c3)C(=O)N1[C@H](c1ccc(Br)cc1)[C@@H]1C(=O)N(C(C)(C)C)C(=O)[C@@H]12 returned FAS TE block 24, NR3A LBD binder -12, ADAM10 inh 14, KLK7 zymogen act 1 and ADAM17 inh 2.
For COc1ccc(NC(=O)COC(=O)c2c3c(nc4ccccc24)CCCC3)cc1Cl the results were FAS TE block 27, NR3A LBD binder 4, ADAM10 inh 23*, KLK7 zymogen act 0, ADAM17 inh 12*, ADAM10 confirm 4, ADAM17 counter 3, ADAM10 ctr 30* and ADAM17 confirm 19*.
`O=C(Nc1ccc(Nc2ccccc2)cc1)C(Cl)(Cl)Cl` gave FAS TE block 9, NR3A LBD binder 6, ADAM10 inh 26*, KLK7 zymogen act 1, ADAM17 inh 9.8*, ADAM10 confirm 5, ADAM17 counter 1, ADAM10 ctr 8 and ADAM17 confirm 4.
`CNC(=O)c1cc(Oc2ccc(NC(=O)Nc3ccc(Cl)c(C(F)(F)F)c3)cc2)ccn1` gave FAS TE block 22, NR3A LBD binder 12*, ADAM10 inh 25*, KLK7 zymogen act 0, ADAM17 inh 16*, ADAM10 confirm 7, ADAM17 counter 2, ADAM10 ctr 35* and ADAM17 confirm 20*.
`OC(c1ccc(Cl)c(Cl)c1)c1ncc(-c2ccc(C(F)(F)F)cc2)[nH]1` (stereo not given) gave FAS TE block 39, ADAM10 inh 26*, KLK7 zymogen act 0, ADAM17 inh 9.0*, ADAM10 confirm 8, ADAM17 counter 2, ADAM10 ctr 30* and ADAM17 confirm 15*.
For Cc1ccc(C)c(OCCC(=O)OCC(=O)NC(=O)NC2CCCCC2)c1 the results were FAS TE block 18, NR3A LBD binder -24, ADAM10 inh 10, KLK7 zymogen act -1 and ADAM17 inh 1.
`O=C(Nc1nc(-c2ccc(S(=O)(=O)N3CCCCCC3)cc2)cs1)c1cccs1` gave FAS TE block 29, NR3A LBD binder 4, ADAM10 inh -1, KLK7 zymogen act -6 and ADAM17 inh -2.
For Oc1ccccc1C1SC(c2ccccc2O)SC(c2ccccc2O)S1 (stereo not given) the results were FAS TE block 40, NR3A LBD binder -408, ADAM10 inh 35*, KLK7 zymogen act 1, ADAM17 inh 11*, ADAM10 confirm 8, ADAM17 counter 3, ADAM10 ctr 42* and ADAM17 confirm 23*.
O=C(COC(=O)C12CC3CC(CC(O)(C3)C1)C2)Nc1ccc(OC(F)F)cc1 was read as FAS TE block -3, NR3A LBD binder 8, ADAM10 inh -6, KLK7 zymogen act 0 and ADAM17 inh 0.
`O=C(COC(=O)C12CC3CC(CC(C3)C1)C2)Nc1ccc(OC(F)F)cc1` gave FAS TE block 32, NR3A LBD binder 8, ADAM10 inh 27*, KLK7 zymogen act 0, ADAM17 inh 15*, ADAM10 confirm 4, ADAM17 counter 1, ADAM10 ctr 24* and ADAM17 confirm 12*.
CCCc1c(C(=O)N/N=C/c2ccccc2OCc2ccc(F)cc2)nnn1-c1nonc1N was read as FAS TE block -5, NR3A LBD binder 6, ADAM10 inh 1, KLK7 zymogen act 1 and ADAM17 inh 0.
For CCc1ccccc1NCC(=O)Nc1ccc(Cl)c(C(F)(F)F)c1 the results were FAS TE block 46, NR3A LBD binder 21*, ADAM10 inh 35*, KLK7 zymogen act 0, ADAM17 inh 17*, ADAM10 confirm 6, ADAM17 counter 3, ADAM10 ctr 40* and ADAM17 confirm 19*.
`CCCCNC(=O)C[C@H]1C[C@@]2(C(=O)OC)C(=C[C@H](C(C)(C)C)O[C@@H]2C)N(Cc2cccc3ccccc23)C1=O` gave ADAM10 inh 29*, KLK7 zymogen act 0, ADAM17 inh 15*, ADAM10 confirm 6, ADAM17 counter 2, ADAM10 ctr 26* and ADAM17 confirm 17*.
For O=C(Nc1ccc2c(c1)CCC2)c1cccc(OC(F)F)c1 the results were FAS TE block 24, NR3A LBD binder 7, ADAM10 inh 8, KLK7 zymogen act 0 and ADAM17 inh 4.
